# Assay results published in PubChem BioAssay AID1159580 (chemical genetic matrix, 2015).
# The whole screen tested about 5,500 compounds, of which about 2,000 (36%) were called active. Not shown: some 18% with an inconclusive outcome. Some of the results follow. Unmarked numbers belong to inactive results. Cut-off read from the data, not from the text of the source: active = normalized growth mostly below about 0.91 (no sharp cut-off); inconclusive = no clear call, values can overlap the other calls; inactive = mostly above about 0.92.
# Assay: chemical genetic growth profiling, strain panel (AID 1159580);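 note: tested at 20 µM; growth read once vehicle control cultures reached saturation at 30 °C; 1 = growth at the plate median or of vehicle wells; lower values mean less growth of the strain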
# Settings: growth OD
smiles,measurement,setting,value
O=C(Nc1ccccc1)Nc1ccccc1,normalized growth,"S. cerevisiae deletion strains, locus YKL009W, strain mrt4, stronger effect = lower value",0.956
same,normalized growth,"S. cerevisiae deletion strains, locus YKL068W, stronger effect = lower value",0.975
same,normalized growth,"S. cerevisiae deletion strains, locus YKL085W, strain MDH1 (second series), stronger effect = lower value",0.979
same,normalized growth,"S. cerevisiae deletion strains, locus YKL085W, strain MDH1, stronger effect = lower value",0.979
same,normalized growth,"S. cerevisiae deletion strains, locus YKL160W, strain elf1, stronger effect = lower value",0.95
same,normalized growth,"S. cerevisiae deletion strains, locus YKR001C, strain vps1, stronger effect = lower value",0.97
same,normalized growth,"S. cerevisiae deletion strains, locus YKR026C, strain gcn3, stronger effect = lower value",0.967
same,normalized growth,"S. cerevisiae deletion strains, locus YKR091W, strain srl3, stronger effect = lower value",0.962
same,normalized growth,"S. cerevisiae deletion strains, locus YLL001W, strain dnm1, stronger effect = lower value",0.982
same,normalized growth,"S. cerevisiae deletion strains, locus YLL026W, stronger effect = lower value",0.958
same,normalized growth,"S. cerevisiae deletion strains, locus YLL041C, strain sdh2, stronger effect = lower value",0.982
same,normalized growth,"S. cerevisiae deletion strains, locus YLR027C, strain aat2, stronger effect = lower value",0.944
same,normalized growth,"S. cerevisiae deletion strains, locus YLR039C, strain RIC1, stronger effect = lower value",1.38 [resistant] (active)
same,normalized growth,"S. cerevisiae deletion strains, locus YLR058C, strain SHM2, stronger effect = lower value",0.99
same,normalized growth,"S. cerevisiae deletion strains, locus YLR102C, strain apc9, stronger effect = lower value",0.98
same,normalized growth,"S. cerevisiae deletion strains, locus YLR113W, strain HOG1, stronger effect = lower value",1.01
same,normalized growth,"S. cerevisiae deletion strains, locus YLR221C, strain rsa3, stronger effect = lower value",0.957
same,normalized growth,"S. cerevisiae deletion strains, locus YLR258W, strain gsy2, stronger effect = lower value",0.974
same,normalized growth,"S. cerevisiae deletion strains, locus YLR262C, strain YPT6 (second series), stronger effect = lower value",0.96
same,normalized growth,"S. cerevisiae deletion strains, locus YLR262C, strain YPT6, stronger effect = lower value",1.34
same,normalized growth,"S. cerevisiae deletion strains, locus YLR268W, strain sec22, stronger effect = lower value",0.989
same,normalized growth,"S. cerevisiae deletion strains, locus YLR320W, strain mms22, stronger effect = lower value",0.99
same,normalized growth,"S. cerevisiae deletion strains, locus YLR342W, strain FKS1 (second series), stronger effect = lower value",0.991
same,normalized growth,"S. cerevisiae deletion strains, locus YLR342W, strain FKS1, stronger effect = lower value",0.972
same,normalized growth,"S. cerevisiae deletion strains, locus YLR357W, strain rsc2, stronger effect = lower value",0.96
same,normalized growth,"S. cerevisiae deletion strains, locus YLR370C, strain arc18, stronger effect = lower value",0.932
same,normalized growth,"S. cerevisiae deletion strains, locus YLR371W, strain rom2, stronger effect = lower value",0.944
same,normalized growth,"S. cerevisiae deletion strains, locus YLR384C, strain iki3, stronger effect = lower value",0.967
same,normalized growth,"S. cerevisiae deletion strains, locus YLR418C, strain cdc73, stronger effect = lower value",1.06
same,normalized growth,"S. cerevisiae deletion strains, locus YML016C, strain PPZ1, stronger effect = lower value",0.991
same,normalized growth,"S. cerevisiae deletion strains, locus YML032C, strain rad52, stronger effect = lower value",0.98
same,normalized growth,"S. cerevisiae deletion strains, locus YML120C, strain ndi1, stronger effect = lower value",0.98
same,normalized growth,"S. cerevisiae deletion strains, locus YML124C, strain tub3, stronger effect = lower value",0.971
same,normalized growth,"S. cerevisiae deletion strains, locus YMR058W, strain fet3, stronger effect = lower value",0.946
same,normalized growth,"S. cerevisiae deletion strains, locus YMR078C, strain ctf18, stronger effect = lower value",0.981
same,normalized growth,"S. cerevisiae deletion strains, locus YMR125W, strain sto1, stronger effect = lower value",0.949
same,normalized growth,"S. cerevisiae deletion strains, locus YMR129W, stronger effect = lower value",0.959
same,normalized growth,"S. cerevisiae deletion strains, locus YMR205C, strain PFK2, stronger effect = lower value",0.984
same,normalized growth,"S. cerevisiae deletion strains, locus YMR223W, strain ubp8, stronger effect = lower value",0.976
same,normalized growth,"S. cerevisiae deletion strains, locus YMR231W, strain pep5, stronger effect = lower value",0.99
same,normalized growth,"S. cerevisiae deletion strains, locus YMR263W, strain SAP30, stronger effect = lower value",1
same,normalized growth,"S. cerevisiae deletion strains, locus YMR307W, strain GAS1, stronger effect = lower value",1.34
same,normalized growth,"S. cerevisiae deletion strains, locus YNL067W, strain RPL9B, stronger effect = lower value",0.996
same,normalized growth,"S. cerevisiae deletion strains, locus YNL071W, strain lat1, stronger effect = lower value",0.965
same,normalized growth,"S. cerevisiae deletion strains, locus YNL128W, strain TEP1, stronger effect = lower value",1
same,normalized growth,"S. cerevisiae deletion strains, locus YNL183C, strain NPR1, stronger effect = lower value",0.949
same,normalized growth,"S. cerevisiae deletion strains, locus YNL209W, strain ssb2, stronger effect = lower value",0.966
same,normalized growth,"S. cerevisiae deletion strains, locus YNL233W, strain BNI4, stronger effect = lower value",1.05
same,normalized growth,"S. cerevisiae deletion strains, locus YNL248C, strain rpa49, stronger effect = lower value",0.921
same,normalized growth,"S. cerevisiae deletion strains, locus YNL250W, strain rad50, stronger effect = lower value",0.973
same,normalized growth,"S. cerevisiae deletion strains, locus YNL271C, strain bni1, stronger effect = lower value",0.978
same,normalized growth,"S. cerevisiae deletion strains, locus YNL298W, strain CLA4, stronger effect = lower value",1.02
same,normalized growth,"S. cerevisiae deletion strains, locus YNL307C, strain MCK1, stronger effect = lower value",0.985
same,normalized growth,"S. cerevisiae deletion strains, locus YNL322C, strain KRE1 (second series), stronger effect = lower value",0.965
same,normalized growth,"S. cerevisiae deletion strains, locus YNR049C, strain mso1, stronger effect = lower value",0.95
same,normalized growth,"S. cerevisiae deletion strains, locus YNR052C, strain pop2, stronger effect = lower value",0.993
same,normalized growth,"S. cerevisiae deletion strains, locus YOL012C, strain htz1",0.934
same,normalized growth,"S. cerevisiae deletion strains, locus YOL147C, strain pex11, stronger effect = lower value",0.978
same,normalized growth,"S. cerevisiae deletion strains, locus YOR001W, strain rrp6, stronger effect = lower value",0.957
same,normalized growth,"S. cerevisiae deletion strains, locus YOR061W, strain CKA2, stronger effect = lower value",1.02
same,normalized growth,"S. cerevisiae deletion strains, locus YOR069W, strain VPS5, stronger effect = lower value",1
same,normalized growth,"S. cerevisiae deletion strains, locus YOR070C, strain gyp1, stronger effect = lower value",0.977
same,normalized growth,"S. cerevisiae deletion strains, locus YOR080W, strain dia2, stronger effect = lower value",0.963
same,normalized growth,"S. cerevisiae deletion strains, locus YOR083W, strain WHI5, stronger effect = lower value",0.959
same,normalized growth,"S. cerevisiae deletion strains, locus YOR106W, strain vam3, stronger effect = lower value",0.902
same,normalized growth,"S. cerevisiae deletion strains, locus YOR136W, strain idh2, stronger effect = lower value",0.996
same,normalized growth,"S. cerevisiae deletion strains, locus YOR144C, strain elg1, stronger effect = lower value",0.97
same,normalized growth,"S. cerevisiae deletion strains, locus YOR184W, strain ser1, stronger effect = lower value",1.03
same,normalized growth,"S. cerevisiae deletion strains, locus YOR231W, strain MKK1, stronger effect = lower value",1.01
same,normalized growth,"S. cerevisiae deletion strains, locus YOR265W, strain rbl2, stronger effect = lower value",0.964
same,normalized growth,"S. cerevisiae deletion strains, locus YOR270C, strain vph1, stronger effect = lower value",0.875
same,normalized growth,"S. cerevisiae deletion strains, locus YOR290C, strain snf2, stronger effect = lower value",0.907
same,normalized growth,"S. cerevisiae deletion strains, locus YOR316C, strain cot1, stronger effect = lower value",0.989
same,normalized growth,"S. cerevisiae deletion strains, locus YPL051W, strain arl3, stronger effect = lower value",0.928
same,normalized growth,"S. cerevisiae deletion strains, locus YPL055C, strain LGE1, stronger effect = lower value",1.17
same,normalized growth,"S. cerevisiae deletion strains, locus YPL078C, strain atp4, stronger effect = lower value",0.923
same,normalized growth,"S. cerevisiae deletion strains, locus YPL106C, strain sse1, stronger effect = lower value",0.932
same,normalized growth,"S. cerevisiae deletion strains, locus YPL240C, strain hsp82, stronger effect = lower value",0.967
same,normalized growth,"S. cerevisiae deletion strains, locus YPL241C, strain CIN2, stronger effect = lower value",0.998
same,normalized growth,"S. cerevisiae deletion strains, locus YPL256C, strain CLN2, stronger effect = lower value",0.985
same,normalized growth,"S. cerevisiae deletion strains, locus YPR119W, strain clb2, stronger effect = lower value",0.966
same,normalized growth,"S. cerevisiae deletion strains, locus YPR141C, strain kar3, stronger effect = lower value",0.975
same,normalized growth,"S. cerevisiae deletion strains, locus YPR163C, strain tif3, stronger effect = lower value",0.987
same,normalized growth,"S. cerevisiae deletion strains, locus YPR167C, strain met16, stronger effect = lower value",0.984
same,normalized growth,"S. cerevisiae deletion strains, strain wtn01, stronger effect = lower value",0.996
same,normalized growth,"S. cerevisiae strains, strain wild type, stronger effect = lower value",1.07
